The results in this text go back to the supplement of paper PMC10849652.

About 7,900 targets were measured; listed, in parts, are those with a hit and a random draw of the rest. About 0.6% of all pairs of compound and target were hits.

Chain of UniProt P12956 (P12956 whole entry, looked up): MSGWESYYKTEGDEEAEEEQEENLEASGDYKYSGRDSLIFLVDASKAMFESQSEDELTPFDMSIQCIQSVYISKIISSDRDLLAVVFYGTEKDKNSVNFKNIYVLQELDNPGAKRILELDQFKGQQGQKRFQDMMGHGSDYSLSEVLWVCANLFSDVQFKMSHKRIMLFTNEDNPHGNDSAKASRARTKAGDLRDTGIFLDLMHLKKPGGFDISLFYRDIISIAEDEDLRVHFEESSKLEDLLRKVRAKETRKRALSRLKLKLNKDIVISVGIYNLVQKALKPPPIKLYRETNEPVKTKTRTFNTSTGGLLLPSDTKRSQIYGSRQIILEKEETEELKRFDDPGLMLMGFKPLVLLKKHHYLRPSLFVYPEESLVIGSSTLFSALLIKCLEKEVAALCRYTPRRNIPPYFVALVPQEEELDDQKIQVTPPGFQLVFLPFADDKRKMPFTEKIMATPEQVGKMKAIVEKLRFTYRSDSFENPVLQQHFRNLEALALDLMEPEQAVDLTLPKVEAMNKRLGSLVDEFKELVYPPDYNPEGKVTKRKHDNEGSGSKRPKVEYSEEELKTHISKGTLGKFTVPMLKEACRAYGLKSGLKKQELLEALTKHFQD
Chain of UniProt Q9UID3 (Q9UID3 whole entry, looked up): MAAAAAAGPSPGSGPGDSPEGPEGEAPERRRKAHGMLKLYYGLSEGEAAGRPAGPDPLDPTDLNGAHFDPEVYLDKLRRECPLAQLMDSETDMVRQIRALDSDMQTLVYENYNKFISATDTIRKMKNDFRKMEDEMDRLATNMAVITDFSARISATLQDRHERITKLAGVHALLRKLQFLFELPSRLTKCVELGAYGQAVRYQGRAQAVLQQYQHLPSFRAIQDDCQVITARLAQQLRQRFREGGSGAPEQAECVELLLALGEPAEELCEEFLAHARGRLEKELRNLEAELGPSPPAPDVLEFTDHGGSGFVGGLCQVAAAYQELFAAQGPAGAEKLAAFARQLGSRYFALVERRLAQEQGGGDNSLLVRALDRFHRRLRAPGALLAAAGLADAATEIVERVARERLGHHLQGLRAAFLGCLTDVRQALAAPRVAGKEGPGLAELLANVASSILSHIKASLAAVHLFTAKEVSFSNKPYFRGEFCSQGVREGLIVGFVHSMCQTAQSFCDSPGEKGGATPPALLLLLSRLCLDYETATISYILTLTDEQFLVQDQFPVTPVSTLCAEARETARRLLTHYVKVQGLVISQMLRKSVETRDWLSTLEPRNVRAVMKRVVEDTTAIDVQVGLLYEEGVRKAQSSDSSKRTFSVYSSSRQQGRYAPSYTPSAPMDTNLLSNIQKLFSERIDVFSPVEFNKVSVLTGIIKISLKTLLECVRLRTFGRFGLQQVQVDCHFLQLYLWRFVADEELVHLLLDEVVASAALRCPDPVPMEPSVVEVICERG
Chain of UniProt Q9UBK9 (Q9UBK9 whole entry, looked up): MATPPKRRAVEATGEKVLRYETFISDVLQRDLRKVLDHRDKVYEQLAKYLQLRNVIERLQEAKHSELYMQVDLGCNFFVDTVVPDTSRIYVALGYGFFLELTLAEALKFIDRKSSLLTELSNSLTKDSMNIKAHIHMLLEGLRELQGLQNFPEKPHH
Chain of UniProt Q9NQ34 (Q9NQ34 whole entry, looked up): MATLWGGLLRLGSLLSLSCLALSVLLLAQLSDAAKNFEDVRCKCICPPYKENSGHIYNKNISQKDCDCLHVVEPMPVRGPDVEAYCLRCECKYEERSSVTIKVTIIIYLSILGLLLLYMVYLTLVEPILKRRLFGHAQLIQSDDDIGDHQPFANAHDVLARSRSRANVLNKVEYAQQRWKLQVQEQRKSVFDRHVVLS
Chain of UniProt A6NHL2 (A6NHL2 whole entry, looked up): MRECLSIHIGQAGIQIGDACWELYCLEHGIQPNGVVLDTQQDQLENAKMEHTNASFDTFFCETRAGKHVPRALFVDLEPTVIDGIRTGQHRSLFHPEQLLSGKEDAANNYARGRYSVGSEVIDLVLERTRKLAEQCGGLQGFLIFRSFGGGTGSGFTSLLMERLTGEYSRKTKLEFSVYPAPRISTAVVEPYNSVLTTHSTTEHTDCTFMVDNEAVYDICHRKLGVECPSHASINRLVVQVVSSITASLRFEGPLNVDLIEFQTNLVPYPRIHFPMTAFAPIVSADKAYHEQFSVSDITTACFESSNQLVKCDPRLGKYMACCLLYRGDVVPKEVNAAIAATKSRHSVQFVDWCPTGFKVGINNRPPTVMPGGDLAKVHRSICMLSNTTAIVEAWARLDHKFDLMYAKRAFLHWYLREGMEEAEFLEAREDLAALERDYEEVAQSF
Chain of UniProt Q5U3C3 (Q5U3C3 whole entry, looked up): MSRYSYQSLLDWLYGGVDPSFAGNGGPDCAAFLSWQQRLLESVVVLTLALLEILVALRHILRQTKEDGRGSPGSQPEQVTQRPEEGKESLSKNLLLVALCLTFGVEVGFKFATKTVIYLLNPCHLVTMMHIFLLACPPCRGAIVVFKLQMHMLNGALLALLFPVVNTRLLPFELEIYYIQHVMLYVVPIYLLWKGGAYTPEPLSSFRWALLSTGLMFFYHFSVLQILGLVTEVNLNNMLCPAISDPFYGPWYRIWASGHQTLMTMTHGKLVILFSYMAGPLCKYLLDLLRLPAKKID
Chain of UniProt Q86XT9 (Q86XT9 whole entry, looked up): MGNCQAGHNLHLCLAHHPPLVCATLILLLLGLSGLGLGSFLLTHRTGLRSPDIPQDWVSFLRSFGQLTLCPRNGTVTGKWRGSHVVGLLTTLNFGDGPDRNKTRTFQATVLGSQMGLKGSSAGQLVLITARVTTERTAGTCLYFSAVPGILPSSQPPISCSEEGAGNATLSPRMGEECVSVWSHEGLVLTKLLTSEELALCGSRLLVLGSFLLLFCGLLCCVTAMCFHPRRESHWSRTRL
Chain of UniProt Q96DX7 (Q96DX7 whole entry, looked up): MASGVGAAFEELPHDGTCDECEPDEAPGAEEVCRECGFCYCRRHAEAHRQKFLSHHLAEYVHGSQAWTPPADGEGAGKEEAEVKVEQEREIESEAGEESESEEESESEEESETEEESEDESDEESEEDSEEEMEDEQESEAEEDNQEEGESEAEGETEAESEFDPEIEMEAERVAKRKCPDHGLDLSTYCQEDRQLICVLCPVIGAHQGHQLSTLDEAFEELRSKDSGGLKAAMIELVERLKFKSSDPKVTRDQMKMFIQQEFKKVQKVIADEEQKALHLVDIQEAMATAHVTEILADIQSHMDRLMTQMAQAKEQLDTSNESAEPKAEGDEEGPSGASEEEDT
Chain of UniProt Q5VZI3 (Q5VZI3 whole entry, looked up): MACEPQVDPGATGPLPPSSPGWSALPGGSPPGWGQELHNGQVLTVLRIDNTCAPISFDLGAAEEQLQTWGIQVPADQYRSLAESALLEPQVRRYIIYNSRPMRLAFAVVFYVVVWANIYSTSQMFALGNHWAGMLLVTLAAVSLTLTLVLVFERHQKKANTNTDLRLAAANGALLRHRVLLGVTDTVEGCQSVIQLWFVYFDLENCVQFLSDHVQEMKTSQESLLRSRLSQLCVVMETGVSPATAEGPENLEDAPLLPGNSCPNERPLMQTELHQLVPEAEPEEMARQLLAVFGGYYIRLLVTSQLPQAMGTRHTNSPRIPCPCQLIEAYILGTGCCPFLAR
Chain of UniProt Q9NVA4 (Q9NVA4 whole entry, looked up): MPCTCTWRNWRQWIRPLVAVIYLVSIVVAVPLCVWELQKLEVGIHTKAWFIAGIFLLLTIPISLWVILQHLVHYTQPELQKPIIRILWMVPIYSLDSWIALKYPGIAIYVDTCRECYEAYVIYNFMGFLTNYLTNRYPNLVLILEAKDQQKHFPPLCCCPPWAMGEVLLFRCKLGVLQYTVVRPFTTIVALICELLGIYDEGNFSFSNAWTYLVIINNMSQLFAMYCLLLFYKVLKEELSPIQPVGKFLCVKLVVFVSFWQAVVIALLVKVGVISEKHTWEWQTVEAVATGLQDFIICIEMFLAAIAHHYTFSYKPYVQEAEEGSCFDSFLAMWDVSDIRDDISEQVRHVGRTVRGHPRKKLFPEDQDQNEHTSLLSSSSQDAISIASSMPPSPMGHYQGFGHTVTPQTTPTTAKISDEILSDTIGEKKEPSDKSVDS
Chain of UniProt P30291 (P30291 whole entry, looked up): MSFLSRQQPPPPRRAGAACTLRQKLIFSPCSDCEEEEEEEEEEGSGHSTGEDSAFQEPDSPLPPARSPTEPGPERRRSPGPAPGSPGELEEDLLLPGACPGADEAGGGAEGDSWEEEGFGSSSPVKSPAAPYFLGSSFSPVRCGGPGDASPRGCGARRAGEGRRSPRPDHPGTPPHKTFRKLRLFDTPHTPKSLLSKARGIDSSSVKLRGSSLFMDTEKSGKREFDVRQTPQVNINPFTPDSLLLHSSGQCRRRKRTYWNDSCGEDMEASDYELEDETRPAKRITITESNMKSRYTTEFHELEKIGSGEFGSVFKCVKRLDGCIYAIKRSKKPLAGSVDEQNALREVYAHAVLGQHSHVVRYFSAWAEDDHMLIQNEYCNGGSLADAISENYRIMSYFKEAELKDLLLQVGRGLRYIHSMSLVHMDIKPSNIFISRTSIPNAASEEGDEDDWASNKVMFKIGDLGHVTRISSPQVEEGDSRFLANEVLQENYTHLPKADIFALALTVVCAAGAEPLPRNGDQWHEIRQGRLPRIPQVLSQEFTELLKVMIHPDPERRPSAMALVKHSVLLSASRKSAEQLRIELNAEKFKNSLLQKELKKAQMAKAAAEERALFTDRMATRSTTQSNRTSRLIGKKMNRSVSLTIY
Chain of UniProt Q9BQB6 (Q9BQB6 whole entry, looked up): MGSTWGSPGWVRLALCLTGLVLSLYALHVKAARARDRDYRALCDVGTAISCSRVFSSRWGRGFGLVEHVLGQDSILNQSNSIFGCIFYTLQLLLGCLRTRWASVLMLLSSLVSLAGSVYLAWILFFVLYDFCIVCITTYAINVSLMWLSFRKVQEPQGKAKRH
Chain of UniProt P51668 (P51668 whole entry, looked up): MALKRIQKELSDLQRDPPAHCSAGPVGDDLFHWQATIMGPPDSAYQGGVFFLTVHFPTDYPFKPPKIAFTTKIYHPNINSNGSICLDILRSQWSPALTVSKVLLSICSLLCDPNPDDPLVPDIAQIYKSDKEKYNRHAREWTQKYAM
Chain of UniProt P61960 (P61960 whole entry, looked up): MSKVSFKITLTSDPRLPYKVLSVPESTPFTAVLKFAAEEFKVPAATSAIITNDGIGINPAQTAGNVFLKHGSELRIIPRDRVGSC

Compound in this assay: Nc1ccccc1NC(=O)c1ccc(CNC(=O)OCc2cccnc2)cc1 [entinostat]
Put plainly: log2 fold change, soluble protein after heating vs DMSO (PISA); higher = thermal stabilisation; K562 cells, 10 uM, 30 min; active = over 0.2 and 3.5 SD of the protein, either way, in both replicates (recomputed). An outline of the steps: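 K562 cells at 2×10^6 cells/mL were treated for 30 min with 10 μM compound, and aliquots were heated for 3 min over 48°C-58°C before pooling. Extraction used PBS with 0.5% NP-40 at 4°C, and soluble protein was the supernatant after 21,000xg for 90 min, measured by TMTpro 16plex LC-MS/MS with channel sums equalised. Thermal stability values, relative to control samples and from duplicates, are log2 fold changes.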
On to UBIAD1 (UniProt Q9Y5Z9), for which the log2 fold change was -0.076 (inactive).

In the case of TMEM41A (UniProt Q96HV5), the log2 fold change is -0.027 (inactive).

For the target TRIM23 (UniProt P36406), the log2 fold change was -0.01 (inactive).

For the target TXNL4B (UniProt Q9NX01), the log2 fold change was -0.024 (inactive).

With TSPAN13 (UniProt O95857), the log2 fold change is -0.109 (inactive).

With UNC119B (UniProt A6NIH7), the log2 fold change was 0.012 (inactive).

As for TUT4 (UniProt Q5TAX3), the log2 fold change is 0.004 (inactive).

VKORC1 (UniProt Q9BQB6): the log2 fold change is 0.025 (inactive).

WASH2P (UniProt Q6VEQ5): the log2 fold change is 0.028 (inactive).

Regarding TMEM184C (UniProt Q9NVA4), the log2 fold change is -0.218 (inactive).

On to UBE2J1 (UniProt Q9Y385), for which the log2 fold change is -0.077 (inactive).

On to TMEM268 isoform 3 (UniProt Q5VZI3), for which the log2 fold change is 0.059 (inactive).

For UFM1 isoform 2 (UniProt P61960), the log2 fold change is -0.012 (inactive).

Consider TMEM106B (UniProt Q9NUM4), for which the log2 fold change was 0.008 (inactive).

As for UBE2D1 (UniProt P51668), the log2 fold change is -0.168 (inactive).

Consider VPS37A (UniProt Q8NEZ2), for which the log2 fold change was 0.121 (inactive).

Take XRCC6 (UniProt P12956): the log2 fold change was 0.098 (inactive).

With UBXN10 (UniProt Q96LJ8), the log2 fold change was -0.069 (inactive).

Take TXNIP (UniProt Q9H3M7): the log2 fold change is -0.009 (inactive).

For the target WEE1 (UniProt P30291), the log2 fold change was 0.47 (inactive).

On to TRABD (UniProt Q9H4I3), for which the log2 fold change was -0.022 (inactive).

Take TMEM164 (UniProt Q5U3C3): the log2 fold change is -0.112 (inactive).

With TRIM44 (UniProt Q96DX7), the log2 fold change was -0.048 (inactive).

For TUBAL3 (UniProt A6NHL2), the log2 fold change is 0.061 (inactive).

Take TMEM8A (UniProt Q9HCN3): the log2 fold change is -0.485 (inactive).

As to TRIM4 (UniProt Q9C037), the log2 fold change was 0.03 (inactive).

As to UXT isoform 2 (UniProt Q9UBK9), the log2 fold change is 0.004 (inactive).

As for TMEM9B (UniProt Q9NQ34), the log2 fold change was 0.025 (inactive).

Take TMEM219 (UniProt Q86XT9): the log2 fold change was 0.052 (inactive).

As for VPS35L (UniProt Q7Z3J2), the log2 fold change was 0.006 (inactive).

Regarding VPS13B (UniProt Q7Z7G8), the log2 fold change was -0.033 (inactive).

As to TMEM179B (UniProt Q7Z7N9), the log2 fold change was 0.04 (inactive).

For XIAP (UniProt P98170), the log2 fold change is 0.009 (inactive).

In the case of VPS51 (UniProt Q9UID3), the log2 fold change is 0.07 (inactive).
